# Assay outcomes deposited in PubChem BioAssay by National Center for Advancing Translational Sciences (NCATS).
# AmpC inh no detg: AmpC beta-lactamase inhibition without detergent; hit rate 0.52% among 330,000; Potency, µM (doses to about 57.1 µM), inactives show top-dose activity change, negative = inhibition, usual class: inhibitors; AmpC nitrocefin hydrolysis, absorbance 480 nm, 0.0001% Triton;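 further: plate controls were no compound for no effect and no enzyme for full effect; nearly all actives have a fitted effect of over 20% in size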
# Target sequence (P00811 whole entry, looked up): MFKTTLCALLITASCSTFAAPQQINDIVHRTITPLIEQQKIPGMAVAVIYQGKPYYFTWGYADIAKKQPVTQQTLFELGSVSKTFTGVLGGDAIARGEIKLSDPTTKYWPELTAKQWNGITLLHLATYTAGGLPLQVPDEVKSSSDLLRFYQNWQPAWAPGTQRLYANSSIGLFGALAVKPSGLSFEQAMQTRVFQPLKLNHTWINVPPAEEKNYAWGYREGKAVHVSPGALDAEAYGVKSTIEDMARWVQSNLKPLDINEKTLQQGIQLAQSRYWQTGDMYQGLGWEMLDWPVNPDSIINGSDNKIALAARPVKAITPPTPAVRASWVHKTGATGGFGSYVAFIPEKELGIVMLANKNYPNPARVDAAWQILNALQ
#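 AmpC (5.3 nM in the dispensed reagent) in 20 mM phosphate pH 7.0 with 0.01% (detergent screen) or 0.0001% Triton X-100 was preincubated with compounds for 15 min at room temperature. Nitrocefin was then added from an 800 uM solution, and hydrolysis was followed at 480 nm.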
# TbPYK inhibitor: T. brucei pyruvate kinase inhibition | Q57TT1 | TbPYK enzyme, Kinase-Glo Plus ATP luminescence, 45 min | Potency, µM (top dose mostly 76.8 µM), for the others: at the top dose activity, negative = inhibition, usual class: inhibitors | hit rate 0.12% among 410,000; further: on the % scale 0 is the no-effect control and ±100 the full control effect; nearly all actives have a fitted effect of over 50% in size
#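 Glycolytic pyruvate kinase of T. brucei was incubated with substrate, test compound and 130 uM ADP for 45 minutes at room temperature. Luminescent Kinase-Glo Plus signal was measured after 10 minutes.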
# RE007 growth inh: less growth of the S. pombe RE007 Vpr strain. Potency, µM (highest dose often 92.2 µM), without a hit: at the top dose activity change, negative = less growth, usual class: inhibitors. hit rate 0.21% among 360,000. S. pombe RE007 Vpr strain, BacTiter-Glo ATP luminescence, 24 h. AID 651644; active means well fitted falling curve with a large enough effect; inconclusive means small, poorly fitted or top-dose-only effect; inactive means no such curve, though single readings can be large or run the other way; further: on the % scale 0 is the no-effect control and ±100 the full control effect; nearly all actives have a fitted effect of over 50% in size
#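 Fission yeast RE007 carrying one integrated HIV-1 vpr copy, seeded at OD 0.01 in PMG+AL medium with 23 nL pinned compound. Grown 24 h at 30 degrees; viability read by BacTiter-Glo luminescence after 5 min.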
# AmpC detergent: AmpC beta-lactamase inhibition with detergent present; P00811; AID 485294; hit rate 0.041% among 370,000; AmpC hydrolysis of nitrocefin, absorbance 480 nm, 0.01% Triton; Potency, µM (top dose mostly 114 µM), for inactives: at the highest dose activity change, negative = inhibition, actives largely listed as inhibitors;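 further: 0% = no-compound wells and -100% = no-enzyme wells; nearly all actives have a fitted effect of over 25% in size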
#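 AmpC (5.3 nM in the dispensed reagent) in 20 mM phosphate pH 7.0 with 0.01% (detergent screen) or 0.0001% Triton X-100 was preincubated with compounds for 15 min at room temperature. Nitrocefin was then added from an 800 uM solution, and hydrolysis was followed at 480 nm.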
# SARS PLpro yeast: blocks SARS-CoV papain-like protease in a yeast assay | hit rate 0.19% among 330,000 | S. cerevisiae expressing SARS-CoV PLpro, growth rescue | Potency, µM (doses to about 32.9 µM), for inactives: at the top dose activity, positive = growth rescue, most hits filed as activators; calls by dose curve; further: 0% is about no effect; nearly all actives have a fitted effect of over 55% in size
# Sm TGR inh: blocks Schistosoma mansoni thioredoxin glutathione reductase | Q962Y6 | purified TGR, DTNB reduction, TNB absorbance 405 nm | Potency, µM (doses to about 114 µM), inactives show top-dose activity change, negative = inhibition, most hits filed as inhibitors | hit rate 3% among 360,000 | AID 485364; further: on the % scale 0 is the no-effect control and ±100 the full control effect; nearly all actives have a fitted effect of over 60% in size
#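 TGR 20 nM + NADPH 100 uM (dispensed conc.), cpd preinc 15 min RT; start with NADPH (500 uM addition) then DTNB (15 mM addition). Kinetic TNB absorbance, 405 nm filter. Four-parameter Hill fit across titration.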
# * hit, by the source's call; ? = inconclusive; . = no result shown; [ ] = remark or other dose. In the library only some 3.3% were active in any assay of this set; here they are far more common. Unless noted, the call rests on the fitted dose curve; in most records, active means well fitted curve in the direction sought with a large enough effect; inconclusive means small, poorly fitted or top-dose-only effect, or another doubt; inactive means no such curve, though single readings can be large; an effect the other way counts as inactive or inconclusive. Potency means the concentration at half of the fitted maximal effect.
SMILES,AmpC inh no detg,TbPYK inhibitor,RE007 growth inh,AmpC detergent,SARS PLpro yeast,Sm TGR inh
CCOc1ccc(OCC)c(NC(=O)c2cnc(SC)nc2-c2ccccc2)c1,.,-16%,.,11%,.,0%
CC(=O)N1N=C(c2ccco2)CC1c1cccs1 (stereo not given),-12%,-2%,2%,1%,-2%,45µM*
CN1CCCN(Cc2nc(-c3ccc(Cl)cc3)no2)CC1,17%,0%,-3%,-2%,1%,18µM*
Cc1cc(C)c(NC(=O)CSc2nc3ccccc3c3nc(-c4ccccc4)nn23)c(C)c1,.,1%,.,7%,.,0%
CCC(C)NC(=O)Cn1c(=O)n(CC2CCC(C(=O)NC)CC2)c(=O)c2sccc21 (stereo not given),.,-9%,.,5%,.,-3%
O=C(COc1ccccc1-c1nc(-c2ccccc2)no1)Nc1ccccc1[N+](=O)[O-],.,-1%,.,-4%,.,-11%
Cc1ccc(C23CC4CC(CC(NC(=O)N5CCN(C)CC5)(C4)C2)C3)cc1,188%,-2%,13µM*,-11%,1%,-2%
COc1ccc(NC(=O)CSc2nc(-c3ccccc3)[nH]c2-c2ccccc2)cc1OC,.,-16%,.,-10%,.,7%
CC(=O)Nc1c(C)nn(-c2ccccc2)c1N1CCC(C(=O)NCc2ccc(Cl)cc2)CC1,.,-5%,.,7%,.,20%
CC(=O)CSc1nc(-c2ccccc2)[nH]c1S(=O)(=O)c1ccc(C)cc1,.,-1%,.,10%,.,-6%
COc1ccc(C)cc1NC(=O)c1cc(S(=O)(=O)NC2CCCCCC2)ccc1F,.,0%,.,-2%,.,2%
Fc1ccc(C2=CC(c3ccco3)n3ncnc3N2)cc1 (stereo not given),-24%,-12%,-16%,-14%,12%,?
CC(=O)N1c2ccccc2CC1C(=O)N1CCN(c2cccc(C)c2C)CC1 (stereo not given),.,1%,.,9%,.,-2%
CCOC(=O)c1ccc(N2C(=O)c3n[nH]c(C)c3C2c2ccc(O)cc2)cc1 (stereo not given),-41%,4%,19%,-11%,?,35µM*
Cc1cccc(Cc2nnc(CCC(=O)N(CC3CC3)CC3CCCO3)o2)c1 (stereo not given),59%,0%,4%,-2%,0%,-13%
Oc1ccc(/C(Cc2ccccn2)=N\Nc2ccccc2)c(O)c1,-50%,1%,22%,13%,-13%,?
CCCCCCCN1N=C(C)C(C(=O)c2ccccc2)C1=O (stereo not given),-14%,-6%,-2%,2%,10µM*,2%
Cc1ccc(C(CNS(=O)(=O)c2ccc(F)cc2C)N2CCN(C)CC2)cc1 (stereo not given),91%,-2%,1%,-13%,1%,-18%
O=C(COC(=O)CCSc1ccccc1Cl)NCc1ccco1,-5%[2.29 µM],3%,7%,-4%,1%,40µM*
COC(=O)c1ccc(-n2ccnc2)cc1,-1%,1%,3%,-2%,-2%,0%
COc1ccc(NC(=O)CN(C)S(=O)(=O)c2ccc3nc(C)sc3c2)cc1,.,1%,.,-1%,.,9%
COC(=O)c1cccc(NC(=O)c2onc3c2CCCC3)c1,-23%,-26%,?,-7%,-24%,-8%
Cc1ccc(NC(=O)c2cc(N3C(=O)C=CC3=O)ccc2N2CCOCC2)cc1,-3%,22µM*,8.9µM*,2%,-6%,0.71µM*
COc1ccc(OC)c(CNS(=O)(=O)c2ccc(-c3cc(C(F)(F)F)on3)s2)c1,.,4%,.,-6%,.,9%
COc1cc(-c2nc(Cn3nnc(C(=O)Nc4cc(C)cc(C)c4)c3C)c(C)o2)cc(OC)c1OC,.,5%,.,4%,.,-1%
SMILES,AmpC inh no detg,TbPYK inhibitor,RE007 growth inh,AmpC detergent,SARS PLpro yeast,Sm TGR inh
COc1nsnc1NS(=O)(=O)c1ccc(NC(=S)NC(=O)c2ccncc2)cc1,-17%,-4%,-12%,3%,0%,32µM*
NC(=O)c1c(NC(=O)CSc2nnc(Cc3ccccc3)n2Cc2ccco2)sc2c1CCC2,-21%,-7%,13%,-8%,4%,25µM*
CC(=O)c1cccc(NC(=O)CCS(=O)(=O)c2cc(Br)cc3c2N(C(=O)C2CC2)CC3)c1,.,1%,.,8%,.,?
COC(=O)c1ccc(C2Nc3c(C)cc(C)cc3C3C=CCC32)cc1 (stereo not given),.,?,.,-6%,.,1.1µM*
CC(C)[C@H](NC(=O)c1ccccc1)C(=O)OCC(=O)c1ccc2c(c1)NC(=O)CO2,-19%,-8%,21%,?,?,35µM*
O=C1NC(=O)N(c2ccccc2)C(=O)/C1=C/c1coc2ccc(O)cc2c1=O,-25%,?,23%,-13%,0%,0%
Cc1ccc(-c2nc(S(=O)(=O)c3ccc(C)cc3)c(N3CCCCC3)o2)cc1,.,-7%,.,1%,.,8.9µM*
O=[N+]([O-])c1ccc(O)c(C(C#Cc2ccccc2)N2CCOCC2)c1 (stereo not given),8.9µM*,3%,-10%,-3%,-8%,-7%
CS(=O)(=O)Nc1cccc(C2=NN(S(=O)(=O)c3ccc(F)cc3)C(c3cccs3)C2)c1 (stereo not given),-29%,6%,19%,-13%,9%,-13%
CC1(C)CC(=O)C(C(c2ccc(F)cc2)C2C(=O)CC(C)(C)CC2=O)C(=O)C1,-10%,1%,-5%,-3%,4%,45µM*
COc1ccc(C2C3=C(CCCC3=O)N(CC(=O)O)C3=C2C(=O)CCC3)cc1Cl,-24%,-12%,-13%,-12%,8%,50µM*
CC(=O)Nc1nonc1-c1nc2ccccc2n1Cc1ccccc1Br,.,-8%,.,2%,.,6%
CC(/C=C/c1ccco1)=N\NC(=O)c1cccc(Cl)c1,-32%,4%,-15%,-5%,7%,-34%
C=CCNC1=C(Cl)C(=O)N(c2ccccc2Cl)C1=O,-28%,0%,-2%,?,-6%,45µM*
O=C(NCc1ccco1)C(=O)NCC1OCCN1C(=O)c1ccc(Cl)cc1 (stereo not given),-9%,0%,0%,7%,0%,18µM*
Cn1c(SCc2ccccc2)nnc1-c1c[nH]c2ccccc12,25µM*,-1%,-7%,?,-5%,0%
COc1ccc(S(=O)(=O)NCC(c2ccco2)S(=O)(=O)c2ccc(C)cc2)cc1F (stereo not given),.,-8%,.,3%,.,0.4µM*
Cc1ccc(O)c(-c2n[nH]c3c2C(c2ccccc2F)N(Cc2ccco2)C3=O)c1 (stereo not given),.,5%,.,9%,.,3%
CCOc1ccccc1NC(=O)CSC1=C(C#N)C(c2ccco2)C(C(=O)Nc2nc3ccccc3s2)=C(C)N1 (stereo not given),5µM*,-5%,5%,1%,8%,-15%
S=C(NCCNC(=S)Nc1ccccc1Cl)Nc1ccccc1Cl,-45%,1%,9%,1%,0%,0%
Cc1[nH]c2ccccc2c1C(C[N+](=O)[O-])c1cccc(O)c1 (stereo not given),-42%,2%,-6%,-9%,-1%,-10%
